Where “and” joins values, the source holds several entries; their conditions need not be identical. Identical values can stand only once. Results filed as inconclusive are left out. Values without a mark were called inactive. Calls of active or inactive are those of the source. The call rests on the fitted dose curve; in most records, active means well fitted inhibition curve with a large enough effect; inconclusive means small, poorly fitted or top-dose-only effect; inactive means flat fitted curve, though single readings scatter.
System: HEK293
Test: Cytotoxic Profiling of Annotated Libraries Using Quantitative High-Throughput Screening (AID 1296008); further: nearly all actives have a fitted effect of over 60% in size
Details: Five cell lines viability, CellTiter-Glo ATP luminescence, 48-72 h; max response: stronger effect = lower value
In short: (§1)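 Cells exposed to compounds for 48 or 72 hr at 37 degrees Celsius. Viability read as ATP-coupled luminescence with CellTiter-Glo after 10 min at room temperature.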
On the % scale 0 is the no-effect control and ±100 the full control effect; potency means the concentration at half of the fitted maximal effect.

SMILES | max response | outcome | Potency
CC(N)C12CC3CC(CC(C3)C1)C2 (stereo not given) | -21.7% and 2.38% | – | –
COc1cccc(N(C)C(=S)Oc2ccc3c(c2)CCCC3)n1 | -19.3% | – | –
NC(=O)c1cccc(N)c1 | -4.67% | – | –
O=c1oc2c(O)c(O)cc3c(=O)oc4c(O)c(O)cc1c4c23 | – | inactive | –
Nc1nc(=S)c2[nH]cnc2[nH]1 | – | – | 3.76 µM (active) and 9.35 µM (active)
N[C@@H](C(=O)N[C@@H]1C(=O)N2C(C(=O)O)=C(Cl)CS[C@H]12)c1ccccc1 | – | inactive | –
CC(C)C[C@H](NC(=O)[C@H](CCc1ccccc1)NC(=O)CN1CCOCC1)C(=O)N[C@@H](Cc1ccccc1)C(=O)N[C@@H](CC(C)C)C(=O)[C@@]1(C)CO1 | – | – | 37.6 nM (active) and 23.5 nM (active)
NC(=O)c1ccc2[nH]ccc2c1 | -1.44% | – | –
COC(c1ccccc1)(c1ccccc1)[C@H](Oc1nc(C)cc(C)n1)C(=O)O | -24.1% and 3.62% | – | –
COc1nc(N)nc2c1ncn2[C@@H]1O[C@H](CO)[C@@H](O)[C@@H]1O | – | inactive | –
COC(=O)Nc1nc2ccc(Sc3ccccc3)cc2[nH]1 | – | – | 473 nM (active) and 1.32 µM (active)
CCN(CC)CCn1c(=O)c(Cc2ccc(OC)cc2)nc2ccccc21 | -12.9% | – | –
COc1cc(NS(=O)(=O)c2ccc(N)cc2)nc(OC)n1 | 4.64% and 3.91% | – | –
O=C(NCC1CN(c2ccc(N3CCOCC3=O)cc2)C(=O)O1)c1ccc(Cl)s1 (stereo not given) | -28.8% | – | –
CN(C)c1ccc(C(=C2C=CC(=[N+](C)C)C=C2)c2ccc(N(C)C)cc2)cc1 | – | – | 237 nM (active) and 105 nM (active)
CC1=C(C(=O)O)N2C(=O)[C@@H](NC(=O)C(N)c3ccccc3)[C@H]2SC1 (stereo not given in full) | -2.36% | – | –
CCN1CCCC1CNC(=O)c1cc(S(N)(=O)=O)ccc1OC (stereo not given) | -9.26% | – | –

SMILES | max response | outcome | Potency
CC(C)NCC(O)c1ccc(NS(C)(=O)=O)cc1 (stereo not given) | 0.785% | – | –
CC(C)C1CCC(C(=O)N[C@H](Cc2ccccc2)C(=O)O)CC1 (stereo not given in full) | -0.795% and -11.5% | – | –
COc1c(N2CCNC(C)C2)c(F)cc2c(=O)c(C(=O)O)cn(C3CC3)c12 (stereo not given) | -24.5% | – | –
CC(C)(C)NC(=O)[C@H]1CC[C@H]2[C@@H]3CC[C@H]4NC(=O)C=C[C@]4(C)[C@H]3CC[C@]12C | -5.16% | – | –
CCCCS(=N)(=O)CCC(N)C(=O)O (stereo not given) | -11.7% | – | –
Nc1nc(N)nc(-c2cc(Cl)ccc2Cl)n1 | -8.28% and -2.53% | – | –
CCCCOc1ccc(CC(=O)NO)cc1 | -50.4% | – | –
NCCCC(O)(P(=O)(O)O)P(=O)(O)O | -8.5% and -22.9% | – | –
COc1cc2ncnc(Nc3cccc(Cl)c3)c2cc1OC | – | – | 372 nM (active)
Cc1oc(=O)oc1CN1CCN(c2cc3c(cc2F)c(=O)c(C(=O)O)c2n3C(C)S2)CC1 (stereo not given) | 0.387% and 0.715% | – | –
O=C(O)C1CCCN(CCC=C(c2ccccc2)c2ccccc2)C1 (stereo not given) | 3.73% | – | –
CC[C@H](C)C(=O)O[C@H]1C[C@@H](C)C=C2C=C[C@H](C)[C@H](CC[C@@H]3C[C@@H](O)CC(=O)O3)[C@H]21 | -37.5% | – | –
CNC1CCCN(c2c(F)cc3c(=O)c(C(=O)O)cn(C4CC4)c3c2OC)C1 (stereo not given) | -0.681% and -8.47% | – | –
Nc1nc(N)c2nc(CNc3ccc(C(=O)NC(CCC(=O)O)C(=O)O)cc3)cnc2n1 (stereo not given) | – | – | 132 nM (active)
CCOC(=O)[C@H](CCc1ccccc1)N[C@H]1CCc2ccccc2N(CC(=O)O)C1=O | – | – | 18700 nM (active)
O=C(O)c1cn(C2CC2)c2cc(N3CCNCC3)c(F)cc2c1=O | – | inactive | –

System: HaCat
Test: as above
Details: Five cell lines viability, CellTiter-Glo ATP luminescence, 48-72 h; max response: stronger effect = lower value
In short: as §1

SMILES | max response | outcome | Potency
CC(N)C12CC3CC(CC(C3)C1)C2 (stereo not given) | 2.96% and 2.31% | – | –
COc1cccc(N(C)C(=S)Oc2ccc3c(c2)CCCC3)n1 | – | inactive | –
NC(=O)c1cccc(N)c1 | -6.72% | – | –
O=c1oc2c(O)c(O)cc3c(=O)oc4c(O)c(O)cc1c4c23 | 0.0618% and -16.9% | – | –
Nc1nc(=S)c2[nH]cnc2[nH]1 | – | – | 1.5 µM (active) and 4.69 µM (active)
N[C@@H](C(=O)N[C@@H]1C(=O)N2C(C(=O)O)=C(Cl)CS[C@H]12)c1ccccc1 | – | inactive | –
CC(C)C[C@H](NC(=O)[C@H](CCc1ccccc1)NC(=O)CN1CCOCC1)C(=O)N[C@@H](Cc1ccccc1)C(=O)N[C@@H](CC(C)C)C(=O)[C@@]1(C)CO1 | – | – | 332 nM (active)
NC(=O)c1ccc2[nH]ccc2c1 | 0.172% | – | –
COC(c1ccccc1)(c1ccccc1)[C@H](Oc1nc(C)cc(C)n1)C(=O)O | -18.5% and -6.09% | – | –
COc1nc(N)nc2c1ncn2[C@@H]1O[C@H](CO)[C@@H](O)[C@@H]1O | – | inactive | –
COC(=O)Nc1nc2ccc(Sc3ccccc3)cc2[nH]1 | -7.21% | – | –
CCN(CC)CCn1c(=O)c(Cc2ccc(OC)cc2)nc2ccccc21 | -7.99% | – | –
COc1cc(NS(=O)(=O)c2ccc(N)cc2)nc(OC)n1 | – | inactive | –
O=C(NCC1CN(c2ccc(N3CCOCC3=O)cc2)C(=O)O1)c1ccc(Cl)s1 (stereo not given) | – | inactive | –
CN(C)c1ccc(C(=C2C=CC(=[N+](C)C)C=C2)c2ccc(N(C)C)cc2)cc1 | – | – | 1.06 µM (active) and 935 nM (active)
CC1=C(C(=O)O)N2C(=O)[C@@H](NC(=O)C(N)c3ccccc3)[C@H]2SC1 (stereo not given in full) | 3% | – | –

SMILES | max response | outcome | Potency
CCN1CCCC1CNC(=O)c1cc(S(N)(=O)=O)ccc1OC (stereo not given) | 2.07% | – | –
CC(C)NCC(O)c1ccc(NS(C)(=O)=O)cc1 (stereo not given) | – | inactive | –
CC(C)C1CCC(C(=O)N[C@H](Cc2ccccc2)C(=O)O)CC1 (stereo not given in full) | -8.21% and -7.47% | – | –
COc1c(N2CCNC(C)C2)c(F)cc2c(=O)c(C(=O)O)cn(C3CC3)c12 (stereo not given) | – | inactive | –
CC(C)(C)NC(=O)[C@H]1CC[C@H]2[C@@H]3CC[C@H]4NC(=O)C=C[C@]4(C)[C@H]3CC[C@]12C | -13.8% and -8.14% | – | –
CCCCS(=N)(=O)CCC(N)C(=O)O (stereo not given) | – | inactive | –
Nc1nc(N)nc(-c2cc(Cl)ccc2Cl)n1 | -21.1% and 4.26% | – | –
NCCCC(O)(P(=O)(O)O)P(=O)(O)O | -6.79% | – | –
COc1cc2ncnc(Nc3cccc(Cl)c3)c2cc1OC | – | – | 16.6 nM (active) and 1.46 µM (active)
Cc1oc(=O)oc1CN1CCN(c2cc3c(cc2F)c(=O)c(C(=O)O)c2n3C(C)S2)CC1 (stereo not given) | – | inactive | –
O=C(O)C1CCCN(CCC=C(c2ccccc2)c2ccccc2)C1 (stereo not given) | -1.89% | – | –
CC[C@H](C)C(=O)O[C@H]1C[C@@H](C)C=C2C=C[C@H](C)[C@H](CC[C@@H]3C[C@@H](O)CC(=O)O3)[C@H]21 | – | – | 11800 nM (active)
CNC1CCCN(c2c(F)cc3c(=O)c(C(=O)O)cn(C4CC4)c3c2OC)C1 (stereo not given) | 0.986% and -11% | – | –
Nc1nc(N)c2nc(CNc3ccc(C(=O)NC(CCC(=O)O)C(=O)O)cc3)cnc2n1 (stereo not given) | 4.29% | – | –
CCOC(=O)[C@H](CCc1ccccc1)N[C@H]1CCc2ccccc2N(CC(=O)O)C1=O | – | inactive | –
O=C(O)c1cn(C2CC2)c2cc(N3CCNCC3)c(F)cc2c1=O | – | inactive | –
